Results published in the supplement of paper PMC11732987, “Enantioselective OTUD7B fragment discovery through chemoproteomics screening and high-throughput optimisation” (Communications Chemistry, 2025).

Key:
Assay in all cases: log2 ratio of Biotin-Ahx-Ub-VS probe labelling (fragment/DMSO); higher = less target engagement (more negative = stronger competition), active = hit call of the paper (q ≤ 0.05, log2 ratio ≤ -1)
Conditions in all cases: compound concentration: 200 uM; treatment time: 3 h
ALG13 = target: T1, ALG13 (UniProt Q9NP73)
T1 sequence (whole entry): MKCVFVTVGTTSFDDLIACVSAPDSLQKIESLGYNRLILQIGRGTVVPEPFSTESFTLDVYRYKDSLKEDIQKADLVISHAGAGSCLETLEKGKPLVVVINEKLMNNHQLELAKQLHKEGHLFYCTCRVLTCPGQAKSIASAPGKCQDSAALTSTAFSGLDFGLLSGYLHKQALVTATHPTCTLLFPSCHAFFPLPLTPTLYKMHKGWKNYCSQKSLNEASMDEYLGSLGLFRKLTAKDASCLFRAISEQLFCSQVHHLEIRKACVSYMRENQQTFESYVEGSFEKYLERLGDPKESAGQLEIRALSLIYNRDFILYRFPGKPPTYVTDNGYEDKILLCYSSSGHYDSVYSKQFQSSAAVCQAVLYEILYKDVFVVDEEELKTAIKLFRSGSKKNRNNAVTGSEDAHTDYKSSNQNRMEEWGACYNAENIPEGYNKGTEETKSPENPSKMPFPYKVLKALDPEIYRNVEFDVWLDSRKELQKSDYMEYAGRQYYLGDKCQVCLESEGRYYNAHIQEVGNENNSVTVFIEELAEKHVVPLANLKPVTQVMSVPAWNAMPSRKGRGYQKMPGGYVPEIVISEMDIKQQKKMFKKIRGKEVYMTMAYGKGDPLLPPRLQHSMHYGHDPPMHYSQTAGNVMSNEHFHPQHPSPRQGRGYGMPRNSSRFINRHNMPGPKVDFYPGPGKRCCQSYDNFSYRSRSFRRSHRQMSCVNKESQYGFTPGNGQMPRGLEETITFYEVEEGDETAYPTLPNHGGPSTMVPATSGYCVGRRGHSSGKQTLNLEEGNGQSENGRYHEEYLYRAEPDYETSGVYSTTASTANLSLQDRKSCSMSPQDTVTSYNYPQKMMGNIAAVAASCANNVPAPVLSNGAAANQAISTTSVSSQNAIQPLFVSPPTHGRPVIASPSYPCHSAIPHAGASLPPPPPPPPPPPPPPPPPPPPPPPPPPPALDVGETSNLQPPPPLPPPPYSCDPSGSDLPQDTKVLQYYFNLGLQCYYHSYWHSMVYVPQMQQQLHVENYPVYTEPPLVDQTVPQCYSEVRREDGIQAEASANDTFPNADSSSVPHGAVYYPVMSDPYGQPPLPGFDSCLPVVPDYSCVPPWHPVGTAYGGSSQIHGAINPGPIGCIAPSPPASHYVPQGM
Procedure, shortened: (§1)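 Each value is an average log2 ratio of fragment to vehicle, tested by unpaired t-test. The underlying Spectronaut label-free quantities were global-median-normalised, and only proteins with ≥2 unique peptides were included. Triplicate HEK293T lysate samples (495 µg) were exposed to fragment at 200 µM or vehicle for 3 h, then to Biotin-Ahx-Ub-VS at 0.5 µM final for 1 h, before NeutrAvidin enrichment of labelled DUBs, LysC and trypsin digestion, and diaPASEF LC-MS/MS.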

ATXN3 = ATXN3 (UniProt P54252)
ATXN3, sequence (P54252 whole entry): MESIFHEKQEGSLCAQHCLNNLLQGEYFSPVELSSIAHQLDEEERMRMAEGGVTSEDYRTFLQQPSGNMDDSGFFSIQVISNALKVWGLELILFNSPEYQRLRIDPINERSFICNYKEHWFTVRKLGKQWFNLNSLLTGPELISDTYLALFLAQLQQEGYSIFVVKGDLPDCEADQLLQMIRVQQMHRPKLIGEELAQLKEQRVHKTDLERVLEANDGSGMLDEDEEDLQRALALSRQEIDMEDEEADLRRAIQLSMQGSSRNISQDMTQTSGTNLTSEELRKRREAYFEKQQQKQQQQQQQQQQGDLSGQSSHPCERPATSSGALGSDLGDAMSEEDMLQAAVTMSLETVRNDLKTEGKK
Procedure, shortened: as §1

BAP1 = target: T2, BAP1 (UniProt Q92560)
T2 sequence (whole entry): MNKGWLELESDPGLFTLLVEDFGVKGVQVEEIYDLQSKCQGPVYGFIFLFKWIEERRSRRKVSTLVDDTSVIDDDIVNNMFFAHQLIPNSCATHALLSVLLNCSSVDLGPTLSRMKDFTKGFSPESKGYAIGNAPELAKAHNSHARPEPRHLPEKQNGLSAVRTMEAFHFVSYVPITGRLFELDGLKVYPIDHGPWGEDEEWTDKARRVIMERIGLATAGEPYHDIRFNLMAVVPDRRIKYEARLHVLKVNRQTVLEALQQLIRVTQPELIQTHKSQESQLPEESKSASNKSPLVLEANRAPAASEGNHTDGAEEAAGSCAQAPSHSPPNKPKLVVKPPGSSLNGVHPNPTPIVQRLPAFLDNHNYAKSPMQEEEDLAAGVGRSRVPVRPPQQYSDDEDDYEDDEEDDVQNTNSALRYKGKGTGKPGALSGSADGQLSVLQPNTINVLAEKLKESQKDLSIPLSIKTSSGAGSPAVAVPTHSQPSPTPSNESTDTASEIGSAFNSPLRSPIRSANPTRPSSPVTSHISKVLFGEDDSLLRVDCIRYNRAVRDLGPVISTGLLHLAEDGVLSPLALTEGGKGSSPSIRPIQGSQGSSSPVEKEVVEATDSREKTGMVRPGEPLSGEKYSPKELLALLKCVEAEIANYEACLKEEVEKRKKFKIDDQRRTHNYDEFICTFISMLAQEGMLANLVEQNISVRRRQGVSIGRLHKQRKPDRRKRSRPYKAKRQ
Procedure, shortened: as §1

EIF3F = EIF3F (UniProt O00303)
EIF3F, sequence (O00303 whole entry): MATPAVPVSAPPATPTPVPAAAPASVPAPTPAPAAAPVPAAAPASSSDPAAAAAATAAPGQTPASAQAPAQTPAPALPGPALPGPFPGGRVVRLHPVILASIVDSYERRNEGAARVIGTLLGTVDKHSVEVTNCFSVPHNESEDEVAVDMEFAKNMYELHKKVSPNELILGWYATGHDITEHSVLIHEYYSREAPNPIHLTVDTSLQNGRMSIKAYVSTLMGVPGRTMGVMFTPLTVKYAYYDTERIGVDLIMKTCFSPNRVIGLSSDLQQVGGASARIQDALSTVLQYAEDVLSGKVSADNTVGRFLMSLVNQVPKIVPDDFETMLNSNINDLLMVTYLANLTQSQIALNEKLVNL
Procedure, shortened: as §1

EIF3H = EIF3H (UniProt O15372)
EIF3H, sequence (O15372 whole entry): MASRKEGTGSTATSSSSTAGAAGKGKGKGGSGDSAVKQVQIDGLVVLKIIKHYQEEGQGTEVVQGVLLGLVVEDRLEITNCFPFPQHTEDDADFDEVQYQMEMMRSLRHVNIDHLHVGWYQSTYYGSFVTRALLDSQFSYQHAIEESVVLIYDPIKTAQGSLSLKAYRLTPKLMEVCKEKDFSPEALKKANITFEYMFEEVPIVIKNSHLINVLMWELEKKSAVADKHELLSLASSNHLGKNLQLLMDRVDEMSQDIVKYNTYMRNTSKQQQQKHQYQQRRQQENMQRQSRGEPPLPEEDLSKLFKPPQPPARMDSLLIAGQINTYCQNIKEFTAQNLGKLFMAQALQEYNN
Procedure, shortened: as §1

FAM105A = target: T3, FAM105A (UniProt Q9NUU6)
T3 sequence (whole entry): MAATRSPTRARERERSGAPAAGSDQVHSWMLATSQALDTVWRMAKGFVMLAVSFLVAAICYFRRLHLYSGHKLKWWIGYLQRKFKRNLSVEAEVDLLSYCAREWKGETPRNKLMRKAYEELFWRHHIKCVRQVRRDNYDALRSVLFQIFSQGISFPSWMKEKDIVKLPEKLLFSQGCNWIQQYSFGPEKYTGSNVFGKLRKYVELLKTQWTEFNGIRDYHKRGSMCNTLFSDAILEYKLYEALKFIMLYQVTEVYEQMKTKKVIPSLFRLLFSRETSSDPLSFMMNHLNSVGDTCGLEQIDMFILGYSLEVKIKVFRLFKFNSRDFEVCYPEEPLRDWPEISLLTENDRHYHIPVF
Procedure, shortened: as §1

OTUB1 = OTUB1 (UniProt Q96FW1)
OTUB1, sequence (Q96FW1 whole entry): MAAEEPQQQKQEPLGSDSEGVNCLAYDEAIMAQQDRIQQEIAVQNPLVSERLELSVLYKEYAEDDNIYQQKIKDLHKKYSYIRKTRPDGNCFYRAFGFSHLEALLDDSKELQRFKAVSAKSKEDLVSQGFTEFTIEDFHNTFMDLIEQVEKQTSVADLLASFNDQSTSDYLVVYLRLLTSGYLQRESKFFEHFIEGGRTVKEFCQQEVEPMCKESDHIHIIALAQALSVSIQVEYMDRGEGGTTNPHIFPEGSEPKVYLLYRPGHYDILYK
Procedure, shortened: as §1

OTUD4 = target: T4, OTUD4 (UniProt Q01804)
T4 sequence (whole entry): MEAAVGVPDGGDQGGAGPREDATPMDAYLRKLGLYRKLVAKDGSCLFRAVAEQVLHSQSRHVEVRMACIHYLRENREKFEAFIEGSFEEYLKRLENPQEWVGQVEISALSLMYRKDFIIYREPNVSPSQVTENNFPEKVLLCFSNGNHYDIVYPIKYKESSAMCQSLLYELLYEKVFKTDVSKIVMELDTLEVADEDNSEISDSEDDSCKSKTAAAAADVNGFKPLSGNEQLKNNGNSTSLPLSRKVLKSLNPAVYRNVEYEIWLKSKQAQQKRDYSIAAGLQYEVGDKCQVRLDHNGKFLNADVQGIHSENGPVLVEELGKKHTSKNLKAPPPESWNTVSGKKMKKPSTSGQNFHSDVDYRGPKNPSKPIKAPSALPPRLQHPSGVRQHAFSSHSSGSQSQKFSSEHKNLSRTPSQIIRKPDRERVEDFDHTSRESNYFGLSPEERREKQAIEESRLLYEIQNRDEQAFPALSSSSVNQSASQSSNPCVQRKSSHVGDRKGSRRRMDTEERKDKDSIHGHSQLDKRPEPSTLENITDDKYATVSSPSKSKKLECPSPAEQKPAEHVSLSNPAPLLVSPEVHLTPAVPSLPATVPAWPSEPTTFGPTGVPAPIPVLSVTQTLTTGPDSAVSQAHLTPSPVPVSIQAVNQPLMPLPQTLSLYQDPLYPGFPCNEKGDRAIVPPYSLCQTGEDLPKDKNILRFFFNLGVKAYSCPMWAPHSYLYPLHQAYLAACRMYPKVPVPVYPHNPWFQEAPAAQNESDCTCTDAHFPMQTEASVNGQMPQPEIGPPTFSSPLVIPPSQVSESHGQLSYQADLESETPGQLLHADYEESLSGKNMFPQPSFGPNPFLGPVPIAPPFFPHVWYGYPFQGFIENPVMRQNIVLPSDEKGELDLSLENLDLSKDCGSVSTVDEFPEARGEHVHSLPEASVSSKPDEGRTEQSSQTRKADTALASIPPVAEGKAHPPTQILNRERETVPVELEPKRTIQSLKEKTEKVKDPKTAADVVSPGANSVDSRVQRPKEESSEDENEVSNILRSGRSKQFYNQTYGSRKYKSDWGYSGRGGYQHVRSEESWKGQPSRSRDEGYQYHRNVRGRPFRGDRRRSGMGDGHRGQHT
Procedure, shortened: as §1

OTUD5 = target: T5, OTUD5 (UniProt Q96G74)
T5 sequence (whole entry): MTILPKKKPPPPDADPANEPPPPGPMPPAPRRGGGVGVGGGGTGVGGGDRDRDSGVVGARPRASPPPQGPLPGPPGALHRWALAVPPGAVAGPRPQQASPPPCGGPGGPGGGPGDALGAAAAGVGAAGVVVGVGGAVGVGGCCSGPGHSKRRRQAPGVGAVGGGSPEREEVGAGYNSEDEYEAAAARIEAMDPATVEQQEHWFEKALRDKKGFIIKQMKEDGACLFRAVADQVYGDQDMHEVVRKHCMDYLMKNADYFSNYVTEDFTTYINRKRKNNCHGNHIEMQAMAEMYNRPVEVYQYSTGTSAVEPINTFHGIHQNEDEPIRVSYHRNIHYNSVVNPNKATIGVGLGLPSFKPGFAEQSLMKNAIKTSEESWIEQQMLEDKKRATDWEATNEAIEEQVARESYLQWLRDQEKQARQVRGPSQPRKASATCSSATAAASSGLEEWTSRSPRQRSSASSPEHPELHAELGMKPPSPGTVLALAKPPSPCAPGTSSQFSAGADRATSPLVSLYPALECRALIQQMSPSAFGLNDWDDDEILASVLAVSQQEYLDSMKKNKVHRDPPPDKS
Procedure, shortened: as §1

Measured: log2 ratio of Biotin-Ahx-Ub-VS probe labelling

Cc1ccccc1CN(C)C(=O)CCl
inactive: ALG13 -0.539 | EIF3F -0.115 | EIF3H 0.207 | FAM105A -0.463 | OTUB1 -0.437 | OTUD4 -0.914
active: ATXN3 -1.13 | BAP1 -2.27 | OTUD5 -1.15
